# Compound activity as filed in PubChem.
# PP1 counter – PP1-alpha phosphatase inhibitors, primary screen, counter-screen for PP5 inhibitor project, biochemical, fluorescence, OMFP substrate, single point; purified PP1alpha; inhibition, % at 6.7 µM; actives 0.9% (n = 320,000); AID 2235, 2010;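 active means inhibition above the mean inhibition of all tested compounds plus 3 SD, computed separately for each screening campaign, cut at about 15% in these data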
# H9c2 protect – cardioprotection against H2O2-induced cell death, primary screen, uHTS, H9c2 cells, ATPLite luminescence. H9c2 cardiomyocytes, H2O2 injury protection, 2 h. protection from H2O2 cell death, % at 20 µM. actives 0.63% (n = 360,000);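 active means compounds giving at least 50% protection of heart cells from peroxide-induced death in the single-dose screen, raw or plate-pattern-corrected value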
# PP5 primary – PP5 phosphatase inhibitors, primary screen, biochemical, fluorescence. Serine/threonine-protein phosphatase 5 (Homo sapiens), P53041. purified PP5c, OMFP substrate fluorescence. inhibition, % at 6.7 µM. actives 0.18% (n = 320,000). AID 1987, 2009;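 active means inhibition above the campaign's mean inhibition across all tested compounds plus 3 SD, cut at about 9.5% in these data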
# ATG4B inhibitor – ATG4B protease inhibitors, primary screen, biochemical, fluorescence, uHTS | ATG4B cleavage of LC3-PLA2, NBD-HPC fluorescence, 1 h | actives 0.51% (n = 340,000) | inhibition, % at 8.33 µM | Cysteine protease ATG4B (Homo sapiens), Q9Y4P1; in the data active means inhibition above about 40%
# Target sequence (Q9Y4P1 whole entry, looked up): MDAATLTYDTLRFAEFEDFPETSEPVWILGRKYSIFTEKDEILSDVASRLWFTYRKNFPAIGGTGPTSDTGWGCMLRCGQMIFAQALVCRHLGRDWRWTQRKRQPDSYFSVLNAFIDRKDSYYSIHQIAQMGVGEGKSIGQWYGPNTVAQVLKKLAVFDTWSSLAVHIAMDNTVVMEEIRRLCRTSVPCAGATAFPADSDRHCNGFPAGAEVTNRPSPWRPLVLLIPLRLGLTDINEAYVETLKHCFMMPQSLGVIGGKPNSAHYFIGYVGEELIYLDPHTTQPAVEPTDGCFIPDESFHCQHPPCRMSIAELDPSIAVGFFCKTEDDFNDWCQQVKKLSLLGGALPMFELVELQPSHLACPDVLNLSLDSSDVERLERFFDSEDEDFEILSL
# PP1 confirm – PP1 phosphatase inhibitors, confirmation, biochemical, fluorescence, OMFP substrate, triplicate; purified PP1alpha; actives 52% (n = 1,900); inhibition, % at 6.7 µM; AID 2358, 2010; shares compounds with PP1 counter;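 active means mean PP1 inhibition above a set limit taken from the earlier primary screen, cut at about 15% in these data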
# PP5 inh counter – PP5 phosphatase inhibition by PP1 hits, confirmation, counter-screen for PP1 inhibitor project, biochemical, fluorescence, triplicate; shares compounds with PP1 counter; purified PP5c, OMFP fluorescence; inhibition, % at 6.7 µM; actives 4% (n = 1,900); AID 2360, 2010;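 active means mean PP5 inhibition over triplicate wells above about 9.5% taken from the earlier PP1 screen, limit read from the data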
# Hits are given with their value; 0 = inactive; - = no result given. Shown are actives, neighbours in structure and some others; about 1.9% of the full set was active somewhere.
SMILES,PP1 counter,H9c2 protect,PP5 primary,ATG4B inhibitor,PP1 confirm,PP5 inh counter
CCn1cc(S(=O)(=O)Nc2cc(C)ccc2F)cn1,0,0,0,0,-,-
N#C/C(=C/c1cn(-c2ccccc2)nc1-c1cccc(OCc2ccc(F)cc2)c1)C(=O)NCCCn1ccnc1,22.4,0,0,0,0,0
CCCOc1ccc(-c2c(C(=O)N/N=C/c3ccc(C)cc3)nnn2-c2nonc2N)cc1,0,0,0,0,-,-
O=C(O)c1cc(-c2cccs2)nn1-c1ccc(F)cc1,19.1,0,0,0,17.5,0
C#CCOCCOCCOCCNc1nc(N2CCN(C(=O)CCCCCCCCCCNC(=O)[C@H]([C@@H](C)CC)n3cc(CCCCN=C(N)N)nn3)CC2)nc(N2CCN(C(=O)CCCCCCCCCCNC(=O)[C@@H]([C@H](C)O)n3cc(C)nn3)CC2)n1,56,0,0,0,47,0
COCOc1ccc(C=O)c(O)c1,0,0,0,0,-,-
CCN(Cc1ccc(OC)c(F)c1)C(=O)/C=C/c1ccc(S(=O)(=O)N2CCOCC2)cc1,0,0,0,0,-,-
CC1CCCN(C(=O)CCNC(=O)Cn2cnc3ccccc3c2=O)C1 (centres undefined),0,0,0,0,-,-
CN(C)C(=N)c1n[nH]nc1SCc1ccc(Cl)c(Cl)c1,24.8,0,0,0,0,0
Cc1ccccc1Nc1c(-c2ccc(N3CCOCC3)cc2)nc2cnccn12,0,0,0,0,-,-
COC(=O)c1ccc(COC(=O)[C@@H]2CC(O)CN2S(=O)(=O)c2ccccc2[N+](=O)[O-])cc1 (some centres undefined),0,0,0,0,-,-
CCOC(=O)c1cc(NC(=O)C2C3CCC(O3)C2C(=O)O)cc(C(=O)OCC)c1 (centres undefined),56.9,0,64.8,0,0,18.6
CC1Cc2ccccc2N1S(=O)(=O)c1cccc(C(=O)N2CCCCC2)c1 (centres undefined),-,0,-,0,-,-
Cc1onc(-c2ccccc2)c1C(=O)NC(=S)NNC(=O)c1cc(-c2ccc(F)cc2)n[nH]1,28.6,0,0,0,22.2,0
NC(=O)c1ccsc1NC(=O)COC(=O)c1nc(Cl)ccc1Cl,45.4,0,0,0,0,0
Cc1ccc(C(C(=O)NC2CCCCC2)N(CC2CCCO2)C(=O)CNC(=O)c2cccs2)cc1 (centres undefined),0,0,0,0,-,-
O=C(NCCC1CCCCN1S(=O)(=O)c1ccc(Cl)cc1)C(=O)NCc1cccnc1 (centres undefined),52,0,0,0,0,0
O=C(Nc1ccc(NC(=O)c2sc3ccccc3c2Cl)cc1Cl)c1ccco1,19.9,0,0,0,28.3,0
COc1ccc(-c2nnc(NC(=O)c3ccc(F)cc3)o2)cc1,24.4,67.8,0,0,25.1,0
Brc1ccc(CSc2ccc3nnc(-c4ccccn4)n3n2)cc1,26.5,0,0,0,19.8,0
Cn1c(CSCc2ccccc2Cl)n[nH]c1=S,0,0,0,0,-,-
c1ccc(-c2c(-c3ccccc3)n(Cc3ccco3)c3ncnc(NCCCn4ccnc4)c23)cc1,24,0,0,0,0,0
C#CCOCCOCCOCCNc1nc(N2CCN(C(=O)CCCCCCCCCCNC(=O)[C@@H](CCSC)n3cc(CCO)nn3)CC2)nc(N2CCN(C(=O)CCCCCCCCCCNC(=O)[C@H](CO)n3cc(CCCCCN)nn3)CC2)n1,49,0,0,0,49,0
Cc1cc(N2C(=O)C(O)=C(C(=O)c3cc4ccccc4o3)C2c2ccc([N+](=O)[O-])cc2)no1 (centres undefined),30,0,0,0,16,0
COc1cc(NC(=O)Cc2c(C(=O)O)[nH]c3ccccc23)cc(OC)c1OC,18,0,0,0,0,0
COc1ccc(/C=C2\N=C(c3c(-c4ccccc4)noc3C)OC2=O)cc1OC,19,0,0,0,0,0
Cc1nnc(SCC(=O)N2c3ccccc3CC2C)s1 (centres undefined),0,0,0,0,-,-
COc1cnc(-c2ccccn2)nc1Sc1ccc(F)cc1,43.0,0,0,0,51.0,0
NC(=S)n1[nH]c(-c2ccc([N+](=O)[O-])cc2)c(N=Nc2cccc(Cl)c2)c1=O,-,0,-,0,-,-
